CYP2C19 inh – human CYP2C19 inhibition. P33261. CYP2C19 Supersomes, luciferin-H EGE luminescence, 30 min. inhibition, % at 5 µM. 21% of 96,000 active;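 active means CYP2C19 inhibition above a set limit at 5 µM in the primary screen, cut at about 50% in these data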;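 further: plate controls were negative control wells for no effect and 2.5 mM tranylcypromine positive control for full effect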
Target sequence (P33261 whole entry, looked up): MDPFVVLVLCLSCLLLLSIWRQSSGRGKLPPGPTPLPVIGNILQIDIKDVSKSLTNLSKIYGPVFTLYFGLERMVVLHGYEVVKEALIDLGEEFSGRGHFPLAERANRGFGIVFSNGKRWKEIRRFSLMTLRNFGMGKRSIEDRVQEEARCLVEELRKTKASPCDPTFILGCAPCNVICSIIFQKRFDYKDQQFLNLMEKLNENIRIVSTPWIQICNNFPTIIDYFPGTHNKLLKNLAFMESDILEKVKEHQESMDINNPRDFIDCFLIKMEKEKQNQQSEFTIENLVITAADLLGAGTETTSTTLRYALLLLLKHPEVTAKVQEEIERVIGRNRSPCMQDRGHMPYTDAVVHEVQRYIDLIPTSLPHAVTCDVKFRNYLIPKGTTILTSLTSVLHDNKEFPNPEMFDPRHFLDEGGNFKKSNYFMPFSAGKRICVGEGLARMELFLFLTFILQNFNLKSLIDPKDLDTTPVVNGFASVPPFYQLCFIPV
CYP2C9 act – increases human cytochrome P450 2C9 activity; P11712; recombinant CYP2C9, luciferin-H conversion, luminescence; stronger effect = higher value; factor 1 = untreated enzyme, 0 = blocked; activation factor at 5 µM; 1.4% of 96,000 active;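 active means activation factor of 2 or more for CYP2C9 at a 5 µM dose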;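 further: 0 = sulfaphenazole-blocked wells and 1 = vehicle-only wells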
CYP2C19 act – activators of human cytochrome P450 2C19 | activation factor at 5 µM | P33261 | 96,000 tested, under 10 active | recombinant CYP2C19, luciferin-H EGE luminescence; stronger effect = higher value; 0 = fully inhibited enzyme, 1 = untreated enzyme | AID 1025;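 active means activation factor of at least 2 at 5 µM in the primary screen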;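 further: 0 = wells with 2.5 mM tranylcypromine and 1 = vehicle-only wells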
CYP2C9 inhib – blocks human cytochrome P450 2C9; inhibition, % at 5 µM; 20% of 96,000 active; CYP2C9 Supersomes, luciferin-H conversion, luminescence; AID 777; P11712;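 active means blocking of liver enzyme CYP2C9 beyond about 50% at 5 µM, limit read from the data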
Measles CPE – protection of cells from measles virus. Measles virus-infected cells, CPE protection, absorbance. protection (pct of control), % at 4 µM. 1.5% of 140,000 active. AID 841; in the data active means protection mostly above about 24%, no sharp cut-off; inactive means mostly below about 26%
* = called active by the depositor; / = no result shown; ! = repeats disagree. Shown are actives, neighbours in structure and some others; about 22% of the full set was active somewhere.

SMILES	CYP2C19 inh	CYP2C9 act	CYP2C19 act	CYP2C9 inhib	Measles CPE
COc1ccc(NC(=O)Cn2cccc2)c(OC)c1	36.9	0.7	0.6	27.9	13.1
C=CCc1cccc2cc(C(=O)N(C)C)c(=O)oc12	18.0	3*	0.8	-203.5	8.9
CCOC(=O)C1(C(F)(F)F)N=C(C(F)(F)F)Nc2ccccc21 (stereo not drawn)	53.6*	0.3	0.5	65.6*	15.8
CC1Cc2ccccc2N1C(=O)CCNS(=O)(=O)c1cccc2nsnc12 (stereo not drawn)	87.7*	1.7	0.1	-65.1	9.5
COC(=O)C1=C(C)N=C2SCCC(=O)N2C1c1ccc(C(=O)OC)cc1 (stereo not drawn)	88.3*	0.5	0.1	54.6*	3.3
COc1ccc(-c2ccnc(SCC(=O)c3ccc(OC)c(OC)c3)n2)cc1	/	/	/	/	3.9
Cc1c(C(=O)OCC(=O)Nc2ccccc2OC(F)F)cccc1[N+](=O)[O-]	/	/	/	/	5.0
CC1(C)CC(=O)C(C2(O)C(=O)N(Cc3ccccc3)c3ccccc32)CO1 (stereo not drawn)	62.6*	0.7	0.4	34.7	2.6
Cn1c2ccc(CC(=O)O)cc2c2cc(CC(=O)O)ccc21	-10.1	1.1	1.1	-5.8	4.8
COc1ccc(-c2nnc(SCC(=O)N3CCCC(C)C3)o2)c(OC)c1 (stereo not drawn)	70.9*	0.8	0.3	19.8	4.2
Cc1cc2ccccn2c1C(=O)c1ccncc1	98.1*	0.3	0	65.0*	17.3
CC(=O)C(=Nc1ccc(Cl)cc1Cl)NNc1cccc(Cl)c1	99.3*	0	0	100.3*	1.8
Cc1c(NC(=O)C2CCN(S(=O)(=O)c3ccccc3)CC2)c(=O)n(-c2ccccc2)n1C	-11.8	1	1.1	-0.8	5.0
COc1ccc(-c2cc(-n3c(C(F)(F)F)nc4ccccc43)n(CCC#N)n2)cc1	62.8*	0.3	0.4	71.7*	8.0
CCn1c(=O)c(C(=O)NCc2ccccn2)c(O)c2ccccc21	22.5	1.5	0.8	-54.7	7.3
CCC(C)NC(=O)CC(c1ccc(OC)cc1)n1cccc1 (stereo not drawn)	28.4	0.7	0.7	25.9	4.2
Cc1ccc(NC2c3ncccc3C(=O)N2Cc2ccc(F)cc2)cc1 (stereo not drawn)	32.4	0.5	0.7	52.7*	17.6
CNCCCc1[nH]nc(N)c1C#N	/	/	/	/	16.9
COC(=O)C1=CN(Cc2cccs2)C=C(C(=O)OC)C1c1cccc(OC)c1OC	-2.4	0.9	1	10.7	2.9
COc1ccccc1-c1cc(C(=O)NCc2ccco2)no1	14.1	1.9	0.9	-88.7	2.9
O=S(=O)(NC1c2cccc3cccc(c23)C1Sc1ncccn1)c1ccc(Cl)cc1 (stereo not drawn)	/	/	/	/	4.3
COc1ccc(NC(=O)c2ccc(COc3ccccc3OC)o2)cc1OC	25.7	0.8	0.7	20.0	5.5
COC(=O)c1ccc(NC(=O)CN(Cc2ccc(Cl)cc2)S(C)(=O)=O)cc1	94.6*	0.2	0.1	81.6*	10.3
N#Cc1cn(OCc2ccccc2)c(=O)[nH]c1=O	/	/	/	/	30.7*
CCOC(=O)C(OC(=O)c1sc(=S)n(C)c1C)C(C)=O (stereo not drawn)	0.4	0.8	1	15.7	22.6
SMILES	CYP2C19 inh	CYP2C9 act	CYP2C19 act	CYP2C9 inhib	Measles CPE
CCS(=O)(=O)Nc1ccc(C2=NN(C(=S)Nc3ccccc3)C(c3ccco3)C2)cc1 (stereo not drawn)	/	/	/	/	12.1
Oc1ccc(-c2n[nH]c(=S)n2-c2ccc3c(c2)OCCO3)c(O)c1	/	/	/	/	59.7*
Cc1cc(C)cc(OCC(=O)NCC2CCCO2)c1 (stereo not drawn)	22.3	1.4	0.8	-35.3	16.8
Cc1ccc(/C=N/N2C(=O)c3ccccc3NC2c2ccc(C)cc2)cc1 (stereo not drawn)	/	/	/	/	8.6
CC(=O)C1=C(O)C(=O)N(CCCO)C1c1ccccc1 (stereo not drawn)	-3.0	1.4	1	-43.3	20.0
Cc1nccc2[nH]c(=O)c(C(=O)NC3CCCCC3C)cc12 (stereo not drawn)	4.3	0.9	1	8.3	15.3
O=C1c2ccccc2C(=O)C1c1ccc2ccccc2n1	82.5*	0.3	0.2	73.6*	0.9
CC(=O)Nc1ccc(Oc2ncccn2)cc1	-13.8	1.1	1.1	-10.5	/
Cc1ccc(S(=O)(=O)Cc2ccc(C(=O)N3CCCCCC3)o2)cc1	31.2	0.7	0.7	27.7	7.0
C=CCn1c(SCCN2CCCCC2)nc2c1c(=O)[nH]c(=O)n2C	3.0	0.8	1	16.3	11.2
